Reference: PubChem BioAssay (EPA / NIEHS)
The source made the active and inactive calls. How the source made its calls: active means hit-call score of the fitted dose curve at least 0.9, where 1 is the maximum; inactive means score below 0.9.

Experiments:
Conditions in all cases: mRNA level, 48 h; actives raise or lower the signal
[1] = read-out: Alkaline Phosphatase, Placental (ALPP) gene, ALPP (gene 250); assay: LTEA_HepaRG_ALPP: Life Technologies and Expression Analysis (LTEA) Assay for Alkaline Phosphatase, Placental (ALPP) gene using HepaRG (AID 2283468);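 on AC50: differentiated human HepaRG liver cells in serum-free induction medium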
Outline: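 HepaRG, 48 h plating then 48 h dosing, serum-free induction medium, 0.5% DMSO. 8 conc, half-log, max 100 uM, duplicates. Endpoint: ALPP transcript by qRT-PCR, housekeeping-normalized; gain or loss fitted vs DMSO.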

[2] = read-out: Bcl-2 (BAD) gene, BAD (gene 572); assay: LTEA_HepaRG_BAD: Life Technologies and Expression Analysis (LTEA) Assay for Bcl-2 (BAD) gene using HepaRG (AID 2283469)
Outline: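 Read-out: qRT-PCR of BAD mRNA, normalized to three housekeeping genes. Human HepaRG cultures got 48 h chemical exposure in 0.5% DMSO, duplicate eight-point half-log series topping at 100 uM. Gain or loss of signal fitted versus DMSO vehicle.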

[3] = read-out: Bcl-2 (BAX) gene, BAX (gene 581); assay: LTEA_HepaRG_BAX: Life Technologies and Expression Analysis (LTEA) Assay for Bcl-2 (BAX) gene using HepaRG (AID 2283470)
Outline: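 Gene expression measured by Fluidigm qRT-PCR with three housekeeping genes for normalisation. HepaRG cells, plated 48 h beforehand, treated 48 h at up to 100 uM (8-point, half-log) in 0.5% DMSO. Bidirectional fitting versus DMSO.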

[4] = read-out: adenosine kinase (ADK) gene, ADK (gene 132); assay: LTEA_HepaRG_ADK: Life Technologies and Expression Analysis (LTEA) Assay for adenosine kinase (ADK) gene using HepaRG (AID 2283471)
Outline: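 Differentiated HepaRG cells dosed 48 h in serum-free induction medium, 0.5% DMSO vehicle, eight half-log concentrations from 100 uM, in duplicate. ADK mRNA by TaqMan qRT-PCR normalised to ACTB, GAPDH, POLR2A; bidirectional fit versus DMSO.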

[5] = read-out: Alpha-fetoprotein (AFP) gene, AFP (gene 174); assay: LTEA_HepaRG_AFP: Life Technologies and Expression Analysis (LTEA) Assay for Alpha-fetoprotein (AFP) gene using HepaRG (AID 2283472)
Outline: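 AFP transcript measured by TaqMan qRT-PCR with three housekeeping genes for normalization, after 48 h chemical treatment of HepaRG cells (top 100 uM, half-log steps, 0.5% DMSO). Gain or loss fitted against vehicle.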

BCL2L11 (gene 10018) = assay: LTEA_HepaRG_BCL2L11: Life Technologies and Expression Analysis (LTEA) Assay for Bcl-2 (BCL2L11) gene using HepaRG (AID 2283473)
Outline: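 Read-out is BCL2L11 transcript level by qRT-PCR, normalized to three housekeeping genes and fitted bidirectionally against 0.5% DMSO vehicle. HepaRG cells received chemicals for 48 h in serum-free induction medium, 100 uM down in half-log dilutions.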

[6] = read-out: Apolipoprotein A-V (APOA5) gene, APOA5 (gene 116519); assay: LTEA_HepaRG_APOA5: Life Technologies and Expression Analysis (LTEA) Assay for Apolipoprotein A-V (APOA5) gene using HepaRG (AID 2283474)
Outline: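 Readout is APOA5 transcript level by qRT-PCR on Fluidigm dynamic arrays, normalized to three housekeeping genes. HepaRG cultures received chemicals for 48 h at up to 100 uM (half-log steps, 0.5% DMSO), with gain or loss scored relative to DMSO.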

[7] = read-out: Apoptosis regulator Bcl-2 (Homo sapiens) (UniProt P10415); assay: LTEA_HepaRG_BCL2: Life Technologies and Expression Analysis (LTEA) Assay for Bcl-2 gene using HepaRG (AID 2283475)
Outline: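 qRT-PCR of BCL2 transcript, normalized to three housekeeping genes (ACTB, GAPDH, POLR2A), after 48 h chemical exposure of HepaRG cells; concentrations top 100 uM with half-log dilutions, 0.5% DMSO vehicle, duplicates; changes up or down fitted relative to vehicle.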

[8] = read-out: Bcl-2 (BID) gene, BID (gene 637); assay: LTEA_HepaRG_BID: Life Technologies and Expression Analysis (LTEA) Assay for Bcl-2 (BID) gene using HepaRG (AID 2283476)
Outline: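 Duplicate 48 h treatments of HepaRG cells in serum-free induction medium spanned 100 uM downward in half-log steps, 0.5% DMSO. Transcript change quantified by qRT-PCR against three housekeeping genes, fitted up or down versus DMSO.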

Caspase-3 (Homo sapiens) = Caspase-3 (Homo sapiens) (UniProt P42574); assay: LTEA_HepaRG_CASP3: Life Technologies and Expression Analysis (LTEA) Assay for cysteine-aspartic acid protease (CASP3) using HepaRG (AID 2283477)
Chain of Caspase-3 (Homo sapiens) (P42574 whole entry, looked up): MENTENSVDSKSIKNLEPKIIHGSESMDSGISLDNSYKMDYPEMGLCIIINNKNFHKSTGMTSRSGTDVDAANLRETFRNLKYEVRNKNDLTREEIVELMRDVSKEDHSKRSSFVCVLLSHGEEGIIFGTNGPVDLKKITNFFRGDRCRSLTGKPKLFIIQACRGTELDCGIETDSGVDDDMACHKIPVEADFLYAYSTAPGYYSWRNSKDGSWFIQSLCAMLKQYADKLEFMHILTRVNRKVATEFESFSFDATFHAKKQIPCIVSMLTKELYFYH
Outline: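 Read-out is CASP3 mRNA level by TaqMan qRT-PCR in human HepaRG cells after 48 h chemical exposure. Eight half-log concentrations topping at 100 uM were tested in 0.5% DMSO; gain or loss was fitted relative to DMSO.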

Measured: AC50

Chain of Apoptosis regulator Bcl-2 (Homo sapiens) (P10415 whole entry, looked up): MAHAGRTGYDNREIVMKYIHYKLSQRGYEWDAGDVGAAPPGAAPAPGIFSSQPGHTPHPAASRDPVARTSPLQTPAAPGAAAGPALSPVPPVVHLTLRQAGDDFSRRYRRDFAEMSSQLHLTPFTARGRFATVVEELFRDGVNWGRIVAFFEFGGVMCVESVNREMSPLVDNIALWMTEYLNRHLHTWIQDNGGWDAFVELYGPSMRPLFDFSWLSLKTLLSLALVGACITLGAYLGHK

COc1cc2c(c(OC)c1OC)-c1ccc(OC)c(=O)cc1[C@@H](NC(C)=O)CC2
inactive: [2] | [7] | [8] | Caspase-3 (Homo sapiens)
active: [1] 0.221 µM | [3] 0.0559 µM | [4] 0.0644 µM | [5] 0.148 µM | BCL2L11 (gene 10018) 0.237 µM | [6] 0.138 µM

O=c1[nH]cnc2c1ncn2[C@H]1CC[C@@H](CO)O1
inactive: [1] | [2] | [3] | [5] | BCL2L11 (gene 10018) | [6] | [7] | [8] | Caspase-3 (Homo sapiens)

CCCCCCCC/C=C\CCCCCCCC(=O)OC[C@@H](O)[C@H]1OC[C@H](O)[C@H]1O
inactive: [1] | [2] | [3] | [5] | BCL2L11 (gene 10018) | [6] | [7] | [8] | Caspase-3 (Homo sapiens)

NC(=O)N(O)[C@@H]1COc2cc(OCc3ccccc3)ccc21
inactive: [1] | [2] | [3] | [5] | BCL2L11 (gene 10018) | [6] | [7] | [8] | Caspase-3 (Homo sapiens)

CCCCCOC(C)=O
inactive: [1] | [2] | [3] | [5] | BCL2L11 (gene 10018) | [6] | [7] | [8] | Caspase-3 (Homo sapiens)

OC[C@H]1O[C@@H]2O[C@H]3[C@H](O)[C@@H](O)[C@@H](O[C@H]4[C@H](O)[C@@H](O)[C@@H](O[C@H]5[C@H](O)[C@@H](O)[C@@H](O[C@H]6[C@H](O)[C@@H](O)[C@@H](O[C@H]7[C@H](O)[C@@H](O)[C@@H](O[C@H]1[C@H](O)[C@H]2O)O[C@@H]7CO)O[C@@H]6CO)O[C@@H]5CO)O[C@@H]4CO)O[C@@H]3CO
inactive: [1] | [2] | [3] | [5] | BCL2L11 (gene 10018) | [6] | [7] | [8] | Caspase-3 (Homo sapiens)

c1ccc(C(O[C@@H]2CCCN(CCc3ccc4c(c3)OCO4)C2)c2ccccc2)cc1
active: [1] 68.5 µM | [3] 80.1 µM | [7] 73.2 µM | [8] 91 µM | Caspase-3 (Homo sapiens) 76.7 µM
inactive: [2] | [5] | BCL2L11 (gene 10018) | [6]

CC(C)C(=O)Nc1ccc([N+](=O)[O-])c(C(F)(F)F)c1
active: [1] 50 µM | [3] 50 µM | [5] 58.5 µM | [6] 65.9 µM | [7] 90.3 µM
inactive: [2] | BCL2L11 (gene 10018) | [8] | Caspase-3 (Homo sapiens)

Cn1cc[nH]c1=S
inactive: [1] | [2] | [3] | [5] | BCL2L11 (gene 10018) | [6] | [7] | [8] | Caspase-3 (Homo sapiens)

NC(N)=O
inactive: [1] | [2] | [3] | [5] | BCL2L11 (gene 10018) | [6] | [7] | [8] | Caspase-3 (Homo sapiens)

COS(C)(=O)=O
inactive: [1] | [2] | [3] | [5] | BCL2L11 (gene 10018) | [6] | [7] | [8] | Caspase-3 (Homo sapiens)

CCCC(CCC)C(=O)O
inactive: [1] | [2] | [3] | [5] | BCL2L11 (gene 10018) | [6] | [7] | [8] | Caspase-3 (Homo sapiens)

O=C1CN(N=Cc2ccc([N+](=O)[O-])o2)C(=O)N1
inactive: [2] | [3] | [5] | BCL2L11 (gene 10018) | [6] | [8] | Caspase-3 (Homo sapiens)
active: [1] 75 µM | [7] 80.7 µM

OCCOCCOCCO
inactive: [1] | [2] | [3] | [5] | BCL2L11 (gene 10018) | [6] | [7] | [8] | Caspase-3 (Homo sapiens)

OC(CCl)CCl
inactive: [1] | [2] | [3] | [5] | BCL2L11 (gene 10018) | [6] | [7] | [8] | Caspase-3 (Homo sapiens)

OCc1ccccc1
inactive: [1] | [2] | [3] | [5] | BCL2L11 (gene 10018) | [6] | [7] | [8] | Caspase-3 (Homo sapiens)

CCCCOC(=O)c1ccccc1
inactive: [1] | [2] | [3] | [5] | BCL2L11 (gene 10018) | [6] | [7] | [8] | Caspase-3 (Homo sapiens)

O=C(O)c1ccc2c(c1)nc(C(=O)NC1CCN(C3CC3)CC1)n2Cc1cc(-c2ccc(Cl)s2)on1
inactive: [1] | [2] | [3] | [5] | BCL2L11 (gene 10018) | [6] | [7] | [8] | Caspase-3 (Homo sapiens)

Cn1c(=O)c2[nH]cnc2n(C)c1=O
inactive: [1] | [2] | [3] | [5] | BCL2L11 (gene 10018) | [6] | [7] | Caspase-3 (Homo sapiens)
active: [8] 0.312 µM

CC(C)c1nnc2ccc(-c3ocnc3-c3cc(F)ccc3F)cn12
inactive: [2] | [3] | BCL2L11 (gene 10018) | [7] | [8] | Caspase-3 (Homo sapiens)
active: [1] 39.6 µM | [5] 50 µM | [6] 56.3 µM

CC1(C)C(=O)N(Cl)C(=O)N1Cl
inactive: [1] | [2] | [3] | [5] | BCL2L11 (gene 10018) | [6] | [7] | [8] | Caspase-3 (Homo sapiens)

CCN(CC)C(=S)SSC(=S)N(CC)CC
inactive: [1] | [2] | [3] | [5] | BCL2L11 (gene 10018) | [6] | [7] | [8] | Caspase-3 (Homo sapiens)

Nc1ccn([C@@H]2O[C@H](CO)[C@@H](O)[C@@H]2O)c(=O)n1
inactive: [1] | [2] | [3] | [5] | BCL2L11 (gene 10018) | [6] | [7] | [8] | Caspase-3 (Homo sapiens)

CCn1nc(C)c2c1C(=O)NCC(c1ccc(O)cc1)=N2
inactive: [1] | [2] | [3] | [5] | BCL2L11 (gene 10018) | [6] | [7] | [8] | Caspase-3 (Homo sapiens)

CCCCN1C(=O)[C@@H]([C@H](O)C2CCCCC2)NC(=O)C12CCN(Cc1ccc(Oc3ccc(C(=O)O)cc3)cc1)CC2
active: [1] 7.87 µM | [2] 3.81 µM | [5] 3 µM | BCL2L11 (gene 10018) 4.66 µM | [6] 3.04 µM | [7] 12.7 µM | Caspase-3 (Homo sapiens) 2.23 µM
inactive: [3] | [8]

C[C@]12C=CC(=O)C=C1CC[C@H]1[C@@H]3C[C@@H](O)[C@](O)(C(=O)CO)[C@@]3(C)C[C@H](O)[C@@]12F
inactive: [1] | [2] | [3] | [5] | BCL2L11 (gene 10018) | [6] | [7] | [8] | Caspase-3 (Homo sapiens)

CC(C)CC(C)O (centres undefined)
inactive: [1] | [2] | [3] | [5] | BCL2L11 (gene 10018) | [6] | [8] | Caspase-3 (Homo sapiens)

COc1cc(C(C)C)c2c(c1)S(=O)(=O)N(COc1cc(=O)n3cccc(OCCN4CCCCC4)c3n1)C2=O
inactive: [2] | [3] | BCL2L11 (gene 10018) | [8] | Caspase-3 (Homo sapiens)
active: [1] 6.3 µM | [5] 19.5 µM | [6] 22.6 µM | [7] 22.1 µM

CCc1ccc(O)c(C(C)(C)C)c1
inactive: [1] | [2] | [3] | [5] | BCL2L11 (gene 10018) | [6] | [7] | Caspase-3 (Homo sapiens)
active: [8] 0.00367 µM

OC(Cn1cncn1)(Cn1cncn1)c1ccc(F)cc1F
inactive: [1] | [2] | [3] | [5] | BCL2L11 (gene 10018) | [6] | [7] | [8] | Caspase-3 (Homo sapiens)

OCC(CO)(CO)CO
inactive: [1] | [2] | [3] | [5] | BCL2L11 (gene 10018) | [6] | [7] | [8] | Caspase-3 (Homo sapiens)

NNC(=O)c1ccncc1
inactive: [1] | [2] | [3] | [5] | BCL2L11 (gene 10018) | [6] | [7] | [8] | Caspase-3 (Homo sapiens)

CCCCCCOC(=O)CC(CC(=O)OCCCCCC)(OC(=O)CCC)C(=O)OCCCCCC
inactive: [1] | [2] | [3] | [5] | BCL2L11 (gene 10018) | [6] | [7] | [8] | Caspase-3 (Homo sapiens)

Cc1ccc(S(=O)(=O)NC(=O)NN2CCCCCC2)cc1
inactive: [2] | [3] | [5] | BCL2L11 (gene 10018) | [6] | [7] | [8] | Caspase-3 (Homo sapiens)
active: [1] 0.161 µM

OCCNCCO
active: [1] 50 µM | [5] 50 µM
inactive: [2] | [3] | BCL2L11 (gene 10018) | [6] | [7] | [8] | Caspase-3 (Homo sapiens)

CNC(C)=O
inactive: [1] | [2] | [3] | [5] | BCL2L11 (gene 10018) | [6] | [7] | [8] | Caspase-3 (Homo sapiens)
